The supplement of paper PMC7530171
Counter-ions that a name gives are not always drawn. ± gives the standard deviation.

What follows are compounds tested on THP-1 (assay: THP-1 cell loss relative to DMSO control; higher = more host cell loss (toxicity); extreme values may be limits of the assay). Details: 10 µM; 4 days; infection: M. tuberculosis H37Rv.
Experimental: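 OICR kinase inhibitor library screened in duplicate at 10 uM against M. tuberculosis-infected THP-1 macrophages, 4 days at 37 C. THP-1 cell loss (cytotoxicity or loss of adherence) was quantified from Hoechst-stained nuclei counts by high-content imaging and normalised to the 1% DMSO control; 100 = complete loss of host cells.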
For C[C@@H](Oc1cc(-n2cnc3ccc(CN4CCN(C)CC4)cc32)sc1C(N)=O)c1ccccc1C(F)(F)F, the THP-1 cell loss was 23.7 ± 4.8%.
N#CCNC(=O)c1ccc(-c2ccnc(Nc3ccc(N4CCOCC4)cc3)n2)cc1 gave a THP-1 cell loss of 100%.
c1ccc(-c2[nH]ncc2-c2ccnc3ccccc23)nc1 gave a THP-1 cell loss of 0%.
In the case of C=CC(=O)Nc1cccc(Oc2nc(Nc3ccc(N4CCN(C)CC4)cc3OC)ncc2Cl)c1, the THP-1 cell loss is reported as 42.4 ± 7.4%.
CC(C)(C)c1cnc(CSc2cnc(NC(=O)C3CCNCC3)s2)o1 showed a THP-1 cell loss of 100%.
With O=c1c(O)c(-c2ccc(O)c(O)c2)oc2cc(O)cc(O)c12 [Quercetin] the THP-1 cell loss was 12.8 ± 2.6%.
With Cn1cnc2c(NCc3ccccc3)nc(NCCO)nc21 [Olomoucine] the THP-1 cell loss was 3.14 ± 4.4%.
In the case of COc1cc2ncnc(Nc3cccc(Br)c3)c2cc1OC, the THP-1 cell loss is reported as 72.7 ± 4%.
Compound Cc1cc(Nc2nc(N[C@@H](C)c3ncc(F)cn3)ncc2Cl)[nH]n1 has a THP-1 cell loss of 4.08 ± 4.6%.
Cc1[nH]c(/C=C2\C(=O)Nc3ccc(S(=O)(=O)N(C)c4cccc(Cl)c4)cc32)c(C)c1C(=O)N1CCN(C)CC1 showed a THP-1 cell loss of 65.8 ± 13%.
With CCN(CC)CCNC(=O)c1c(C)[nH]c(/C=C2\C(=O)Nc3ccc(F)cc32)c1C [Sunitinib Malate] the THP-1 cell loss was 53.7 ± 18%.
Work on COc1ccc2c3n(c(=NC(=O)c4cccnc4)nc2c1OC)CCN3 yielded a THP-1 cell loss of 32.5 ± 0.91%.
N#CC(=C(/N)Sc1ccccc1N)/C(C#N)=C(/N)Sc1ccccc1N gave a THP-1 cell loss of 39.2 ± 23%.
Nc1ncnc2c1c(-c1cccc(OCc3ccccc3)c1)cn2C1CC(CN2CCC2)C1 (stereo not given) gave a THP-1 cell loss of 18.9 ± 6%.
CS(=O)(=O)CCNCc1ccc(-c2ccc3ncnc(Nc4ccc(OCc5cccc(F)c5)c(Cl)c4)c3c2)o1 [Lapatinib ditosylate] was tested, and the THP-1 cell loss was 100%.
For O=c1cc(-c2cccc3c2Sc2ccccc2S3)oc(N2CCOCC2)c1, the THP-1 cell loss was 26.6 ± 14%.
Work on O=C(Nc1nc2ccccc2n1CCN1CCOCC1)c1cccc([N+](=O)[O-])c1 [IRAK-1/4 Inhibitor I] yielded a THP-1 cell loss of 2.5 ± 3.5%.
With O=C(c1ccc(Nc2nccc(-c3cc4ccccc4s3)n2)cc1)N1CCC(N2CCCC2)CC1 the THP-1 cell loss was 100%.
In the case of CC(C)c1cc(/C=C(\C#N)C(=O)NCCCc2ccccc2)cc(C(C)C)c1O [Tyrphostin SU 1498], the THP-1 cell loss is reported as 30.1 ± 12%.
In the case of CN1CCN(c2ccc3nc(-c4c(N)c5c(F)cccc5[nH]c4=O)[nH]c3c2)CC1 [Dovitinib], the THP-1 cell loss is reported as 100%.
Oc1cccc(-c2nc(N3CCOCC3)c3oc4ncccc4c3n2)c1 showed a THP-1 cell loss of 24.3 ± 3.9%.
COc1cc(/C=C(\C#N)C(N)=O)cc(CSc2nc3ccccc3s2)c1O was tested, and the THP-1 cell loss was 3 ± 4.2%.
In the case of NC(=O)Nc1sc(-c2ccc(F)cc2)cc1C(N)=O, the THP-1 cell loss is reported as 76.1 ± 3%.
In the case of O=C(O)c1cc(N(Cc2ccccc2O)Cc2cc(O)ccc2O)ccc1O [Lavendustin A], the THP-1 cell loss is reported as 4.39 ± 6.2%.
With Cc1cc(C(=O)Nc2cc(Nc3ccc4c(/C=C/c5ccccn5)n[nH]c4c3)ccc2F)n(C)n1 the THP-1 cell loss was 54.6 ± 11%.
Work on CCN(CCCOc1ccc2c(Nc3cc(CC(=O)Nc4cccc(F)c4)[nH]n3)ncnc2c1)CCOP(=O)(O)O yielded a THP-1 cell loss of 7.93 ± 5.5%.
For Cn1c(=O)c(Oc2ccc(F)cc2F)cc2cnc(NC3CCOCC3)nc21, the THP-1 cell loss was 17.2 ± 6.1%.
For CC#CC(=O)Nc1cc2c(Nc3ccc(F)c(Cl)c3)ncnc2cn1, the THP-1 cell loss was 89.9 ± 14%.
For CO[C@@H]1[C@H](N(C)C(=O)c2ccccc2)C[C@H]2O[C@]1(C)n1c3ccccc3c3c4c(c5c6ccccc6n2c5c31)C(=O)NC4, the THP-1 cell loss was 30.8 ± 4.7%.
For COc1cccc2cc(-c3nc([C@H]4CC[C@H](C(=O)O)CC4)n4ncnc(N)c34)[nH]c12 [OSI-027 hydrochloride], the THP-1 cell loss was 51.2 ± 4.5%.
Work on Clc1ccc(Nc2nnc(Cc3ccncc3)c3ccccc23)cc1 [Vatalanib dihydrochloride] yielded a THP-1 cell loss of 39.2 ± 3.4%.
In the case of COc1cc2ncnc(Nc3ccc(O)cc3)c2cc1OC [Janex-1], the THP-1 cell loss is reported as 10.7 ± 0.54%.
With CCc1cc(Nc2nccc(-c3c(-c4ccc(OC)c(C(=O)Nc5c(F)cccc5F)c4)nc4ccccn34)n2)c(OC)cc1N1CCC(N2CCN(S(C)(=O)=O)CC2)CC1 the THP-1 cell loss was 10.9 ± 13%.
Work on CCCS(=O)(=O)Nc1ccc(F)c(C(=O)c2c[nH]c3ncc(Cl)cc23)c1F yielded a THP-1 cell loss of 11.5 ± 14%.
With COc1cc2nccc(Oc3ccc(NC(=O)NC4CC4)c(Cl)c3)c2cc1C(N)=O the THP-1 cell loss was 20.6 ± 14%.
For COc1ccc(OC)c2c(=S)c3ccccc3[nH]c12, the THP-1 cell loss was 9.79 ± 3.8%.
With O=C1NCCCc2c1oc1ccc(O)cc21 the THP-1 cell loss was 6.23 ± 8.8%.
With Cc1cc(C(C)Nc2ccccc2)c2nc(N3CCOCC3)cc(=O)n2c1 (stereo not given) the THP-1 cell loss was 10.5 ± 5.8%.
CCc1nc(-c2cccc(C)c2)c(-c2ccnc(NC(=O)c3ccccc3)c2)s1 was tested, and the THP-1 cell loss was 23.2 ± 2.1%.
For C[C@]1(O)C[C@@H](c2nc(-c3ccc4ccc(-c5ccccc5)nc4c3)c3c(N)nccn32)C1, the THP-1 cell loss was 38.5 ± 4%.
